Results as given in PubChem BioAssay (NCI).
The panel holds about 83,000 compounds, 20% with a hit somewhere; the sample as a whole holds those more often.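 48-hour exposure, single concentration, 96-well plates; percent growth endpoint where 0 means no net growth. Active: below 10.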 A number with no mark means an inactive call. Active and inactive are the calls of the source.

Key:
Experiment in all cases: NCI-60 one-dose screen, 48 h (100 = growth as untreated, 0 = no growth, -100 = all killed)
Details in all cases: 10 µM unless noted
[1] = system: NCI-H23 lung
[2] = system: NCI-H226 lung
[3] = system: NCI-H322M lung
[4] = system: HOP-62 NSCLC
[5] = system: NCI-H460 lung
[6] = system: HOP-92 NSCLC
[7] = system: NCI-H522 lung
[8] = system: A549/ATCC NSCLC
[9] = system: 786-0 renal
[10] = system: COLO 205 colon
[11] = system: DU-145 prostate
[12] = system: K-562 leukemia
[13] = system: MALME-3M melanoma
[14] = system: MDA-MB-231 breast
[15] = system: RXF 393 renal
[16] = system: SF-268 CNS
[17] = system: SF-295 CNS
[18] = system: SF-539 CNS
[19] = system: UACC-257 melanoma
[20] = system: M14 melanoma

Row | Compound | growth [1] | growth [2] [%] | growth [3] | growth [4] [%] | growth [5] | growth [6] | growth [7] | growth [8] [%] | growth [9] | growth [10] | growth [11] | growth [12] | growth [13] [%] | growth [14] | growth [15] | growth [16] [%] | growth [17] | growth [18] | growth [19] [%] | growth [20]
1 | O=[N+]([O-])/C(=C/C=C/c1ccccc1)c1ccccc1 | 75.5% | 87.8 | 100% | 35.9 | 70.7% | -8.76% (active) | 19.8% | 72.6 | -7.75% (active) | 23.2% | 26% | 24.4% | 96.1 | 61.7% | 35.4% | 35.3 | 91.5% | 36.8% | 77 | 37.8%
2 | COc1ccc(C(=O)Nc2cccc(C3CC(=O)c4c(cc(OC)c(OC)c4OC)O3)c2)cc1 (stereo not given) | 35.2% | 25 | 37.8% | 14.1 | 4.37% (active) | 34.3% | -37.1% (active) | 28.5 | 13.8% | -5% (active) | 2.98% (active) | 7.66% (active) | 31.4 | 41.9% | -8.37% (active) | 46.6 | 9.55% (active) | -29.7% (active) | 46.2 | -23.9% (active)
3 | COc1cc2c(c(OC)c1OC)-c1ccc(OC)c(=O)cc1[C@@H](NC(=O)CCl)CC2 | 5.73% (active) | 12.5 | 52.1% | 40.4 | -5.39% (active) | 10% | -27.4% (active) | 13 | 14.6% | -71.9% (active) | -18% (active) | 22.1% | 91.8 | 4.86% (active) | -12.6% (active) | 23.2 | 25.1% | 4.53% (active) | 60.1 | -47.2% (active)
4 | C#Cc1cccc(Nc2ncnc3ccc(-c4cncc(NS(C)(=O)=O)c4)cc23)c1 | 26.5% | 45 | 1.41% (active) | 32 | 51.6% | -12.2% (active) | 3.44% (active) | 48.8 | 40.6% | 17.7% | 28.3% | 37.2% | 33.2 | 23.7% | 7.78% (active) | 24.1 | 37.6% | 17% | 37.4 | 47%
